Source: paper PMC4336329 (PLoS ONE, 2015)
Hit rate of the full screen: of about 310,000 compounds, about 14,000 (4.5%) showed an effect of 50% or more. Effects have a minus sign here. For the sample, strong results were picked, then their nearest neighbours and some compounds at random.

target: human ether-à-go-go-related gene (hERG) potassium channel (human, UniProt Q12809); test: primary screen, population patch clamp on CHO cells stably expressing hERG; higher = less effect of the substance
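Note: peak tail current of the secondary pulse compared with the same well before compound.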

human ether-à-go-go-related gene (hERG) potassium channel, sequence (Q12809 whole entry, looked up): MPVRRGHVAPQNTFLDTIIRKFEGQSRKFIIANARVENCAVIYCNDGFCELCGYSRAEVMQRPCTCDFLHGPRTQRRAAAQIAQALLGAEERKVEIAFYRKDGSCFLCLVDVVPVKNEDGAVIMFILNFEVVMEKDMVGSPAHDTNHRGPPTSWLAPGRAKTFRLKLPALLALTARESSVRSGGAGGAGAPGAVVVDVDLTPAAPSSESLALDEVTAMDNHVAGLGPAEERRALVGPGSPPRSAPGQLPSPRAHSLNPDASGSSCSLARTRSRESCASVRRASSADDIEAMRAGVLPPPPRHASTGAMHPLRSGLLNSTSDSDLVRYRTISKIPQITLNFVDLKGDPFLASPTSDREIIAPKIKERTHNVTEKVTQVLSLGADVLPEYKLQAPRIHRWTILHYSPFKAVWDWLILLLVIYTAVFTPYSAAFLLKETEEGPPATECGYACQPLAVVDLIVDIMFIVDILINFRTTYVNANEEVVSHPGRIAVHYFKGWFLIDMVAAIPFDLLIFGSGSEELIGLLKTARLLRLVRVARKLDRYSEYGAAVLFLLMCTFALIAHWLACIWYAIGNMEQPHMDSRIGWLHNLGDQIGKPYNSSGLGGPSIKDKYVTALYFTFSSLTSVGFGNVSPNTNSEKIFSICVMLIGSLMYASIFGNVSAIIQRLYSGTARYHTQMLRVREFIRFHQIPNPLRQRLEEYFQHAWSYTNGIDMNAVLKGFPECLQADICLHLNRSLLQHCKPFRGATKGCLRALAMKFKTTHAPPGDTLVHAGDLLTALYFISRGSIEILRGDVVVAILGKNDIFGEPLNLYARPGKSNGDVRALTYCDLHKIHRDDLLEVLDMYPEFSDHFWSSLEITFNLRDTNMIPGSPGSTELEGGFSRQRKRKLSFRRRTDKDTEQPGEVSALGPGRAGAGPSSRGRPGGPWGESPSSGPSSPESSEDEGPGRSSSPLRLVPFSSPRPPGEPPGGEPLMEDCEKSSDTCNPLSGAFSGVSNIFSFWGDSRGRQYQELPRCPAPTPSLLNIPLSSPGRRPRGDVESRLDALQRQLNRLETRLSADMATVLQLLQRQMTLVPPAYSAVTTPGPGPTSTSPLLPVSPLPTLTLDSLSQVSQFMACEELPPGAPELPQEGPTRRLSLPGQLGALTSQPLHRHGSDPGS

**Q.** `Cc1ccc(N(CC(=O)N2CCCCC2)S(=O)(=O)c2ccc(C)cc2)cc1` was tested. Which “hERG current change (%, negative = inhibition) at 10uM” value did it give?
**A.** The value was -20.9%.

**Q.** `O=C(NCCc1cnccn1)C1CCC(=O)N(Cc2ccc(Cl)cc2)C1` (stereo not shown) was tested. Which “hERG current change (%, negative = inhibition) at 10uM” value did it give?
**A.** Its value is 2.46%.

**Q.** `CCN1CCN(C(=O)c2cc3cc([N+](=O)[O-])ccc3oc2=O)CC1` was tested. Which “hERG current change (%, negative = inhibition) at 10uM” value did it give?
**A.** Its value is -14.4%.

**Q.** How did the “hERG current change (%, negative = inhibition) at 10uM” value turn out when `COc1ccccc1NC(=O)c1ccc(-n2ccnc2)c([N+](=O)[O-])c1` was run?
**A.** Its value is 15.1%.

**Q.** With `CC(=O)c1ccc(NC(=S)NNC(=O)c2ccccc2[N+](=O)[O-])cc1` as the compound, how does the “hERG current change (%, negative = inhibition) at 10uM” value read?
**A.** Its value is 20%.

**Q.** With `Cc1ccc(S(=O)(=O)N2CCC(C(N)=O)CC2)cc1C(=O)NC1CCCCC1` as the compound, how does the “hERG current change (%, negative = inhibition) at 10uM” value read?
**A.** The value was 18.9%.

**Q.** `COc1ccc(C(=O)NC(C)c2ccc(-n3ccnc3)cc2)cc1[N+](=O)[O-]` (stereo not shown) was tested. Which “hERG current change (%, negative = inhibition) at 10uM” value did it give?
**A.** The value was -77.9%.

**Q.** How did the “hERG current change (%, negative = inhibition) at 10uM” value turn out when `CN(c1ccccc1)S(=O)(=O)c1cc(C(=O)OCC(N)=O)ccc1Cl` was run?
**A.** The value was -4.09%.

**Q.** How did the “hERG current change (%, negative = inhibition) at 10uM” value turn out when `COc1ccccc1N1CCN(C(=O)Cn2c(=O)[nH]c3ccsc3c2=O)CC1` was run?
**A.** Its value is -1.18%.

**Q.** With `COc1ccc(C(=O)Nc2nc(C)c(C(C)=O)s2)cc1S(=O)(=O)N1CCOCC1` as the compound, how does the “hERG current change (%, negative = inhibition) at 10uM” value read?
**A.** Its value is 0.765%.

**Q.** Which “hERG current change (%, negative = inhibition) at 10uM” value does the source give for `CC(=O)C(C)Oc1ccc2c3c(c(=O)oc2c1)CCCCC3` (stereo not shown) here?
**A.** The value was 2.1%.

**Q.** Which “hERG current change (%, negative = inhibition) at 10uM” value does the source give for `COc1ccccc1S(=O)(=O)Cc1ccc(C(=O)NCc2ccc(C)cc2)o1` here?
**A.** Its value is -28.4%.

**Q.** `Cn1cnc(S(=O)(=O)NCc2ccccc2)c1` was tested. Which “hERG current change (%, negative = inhibition) at 10uM” value did it give?
**A.** The value was 2.77%.

**Q.** With `CC1CCN(c2nc3ccccc3nc2C(C#N)C(=O)NC2CCCCC2)CC1` (stereo not shown) as the compound, how does the “hERG current change (%, negative = inhibition) at 10uM” value read?
**A.** Its value is 10.1%.

**Q.** `COC(=O)c1ccc(Cn2nnc3c(=O)[nH]c(C4CCN(S(=O)(=O)c5ccc(F)cc5)CC4)nc32)cc1` was tested. Which “hERG current change (%, negative = inhibition) at 10uM” value did it give?
**A.** The value was -70.3%.

**Q.** Which “hERG current change (%, negative = inhibition) at 10uM” value does the source give for `COc1cccc(Nc2c([N+](=O)[O-])cncc2[N+](=O)[O-])c1` here?
**A.** The value was -2.64%.

**Q.** `Fc1ccc(Cn2nnnc2CN2CCC(n3nnc4cc(C(F)(F)F)ccc43)CC2)cc1` was tested. Which “hERG current change (%, negative = inhibition) at 10uM” value did it give?
**A.** The value was -69.6%.

**Q.** Which “hERG current change (%, negative = inhibition) at 10uM” value does the source give for `N#Cc1c(N)c(C(=O)c2ccccc2)n2ccccc12` here?
**A.** Its value is 10.7%.

**Q.** With `C=CCN(C(=O)CCC(=O)O)C1CC(=O)N(c2ccc(OCCC)cc2)C1=O` (stereo not shown) as the compound, how does the “hERG current change (%, negative = inhibition) at 10uM” value read?
**A.** The value was 0.711%.

**Q.** For `CCn1c(SCC(=O)Nc2ncc(C(F)(F)F)cc2Cl)nnc1-c1ccccc1`, which “hERG current change (%, negative = inhibition) at 10uM” value is on record?
**A.** Its value is -12.6%.

**Q.** For `CCCn1c(SC(C)C(=O)N2CCOCC2)nc2ccc(Br)cc2c1=O` (stereo not shown), which “hERG current change (%, negative = inhibition) at 10uM” value is on record?
**A.** The value was -56.1%.

**Q.** `O=C(c1cc(-c2ccc(Br)cc2)on1)N1CCCC1` was tested. Which “hERG current change (%, negative = inhibition) at 10uM” value did it give?
**A.** The value was 10.3%.
